According to PubChem BioAssay (NCI):
Several values for one entry are separate records, joined by “and”; a condition that tells them apart may be missing. Identical values can stand only once. The panel holds about 83,000 compounds, 20% with a hit somewhere; the sample as a whole holds those more often.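 Assay: single dose, 48 h. Readout: percent growth (0 = no net growth; negative = cell death). Active: <10.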 Values without a mark were called inactive. Activity calls are given as the source filed them.

test system: MDA-MB-468 breast; experiment: NCI-60 one-dose screen, 48 h (100 = growth as untreated, 0 = no growth, -100 = all killed); conditions: 10 µM unless noted

| Structure (SMILES) | growth |
| --- | --- |
| O=C(c1ccccc1)C(CCc1ccccn1)CCc1ccccn1 | 108% |
| COc1ccc(CNS(=O)(=O)/N=C2\NC(=O)NC2=C(Cl)Cl)cc1 | 19.4% |
| O=c1[nH]c2c(s1)CCCC2CN1CCCCC1 (stereo not given) | 109% |
| CNC(=O)NCC1OC(n2cnc3c(NC(=O)Nc4ccccc4)ncnc32)C2OC(C)(C)OC12 (stereo not given) | 101% |
| CC(=O)NC(CCc1ccc(Cl)c(Cl)c1)c1cccc(O)c(=O)c1 (stereo not given) | -31.6% (active) |
| C=C1CC[C@@H]2[C@](C)(COC(C)=O)[C@H](OC(C)=O)CC[C@@]2(C)[C@@H]1CC(Nc1ccc(S(=O)(=O)Nc2cc(C)on2)cc1)C1=CCOC1=O (stereo not given in full) | 3.23% (active) |
| CC1C(=O)CCCC1=O | 122% |
| Nc1ncnc2c1ncn2C1OC(COP(=O)(O)O)C(O)C1O (stereo not given) | 102% |
| CN1CCN(c2ccc3c(c2)nc(NNC(=O)c2ccncn2)c2cccn23)CC1 | 19.7% |
| NC1=C(Cl)C(=O)c2ccccc2C1=O | 36.5% |
| Nc1c(C(=O)Nc2cccc3ccccc23)sc2nc3c(cc12)C(=O)CCC3 | 50% |
| Cc1ccc(/C=C/C(=O)c2cccc(OCCCOc3cccc(C(=O)/C=C/c4ccc(C)cc4)c3)c2)cc1 | 89.9% |
| COc1ccc2c(c1)oc1c(C)c3c(c(C)c12)C(=O)N(Nc1ccccc1)C3=O | 115% |
| C/C(=C(/c1ccc(O)cc1)c1ccc(OCCN(C)C)cc1)c1ccc(Cl)cc1 | 22.2% |
| COc1ccc(CCN2C(=O)CCSC2=S)cc1 | 10.7% |
| C[C@@H]1CCC2=C(CCC[C@]2(C)C(=O)O)[C@@]1(C)CCc1ccoc1 | 95.4% |
| CCN(CC)CCS(=O)(=O)CCNc1ccnc2cc(Cl)ccc12 | -49.2% (active) |
| Nc1ccc(NC(=O)c2ccccc2)c2c1C(=O)c1ccccc1C2=O | 107% |
| O=C(Cc1ccc(F)cc1)c1ccccc1 | 127% |
| O=C1NC(=O)/C(=C\c2ccco2)S1 | 108% |

| Structure (SMILES) | growth |
| --- | --- |
| NS(=O)(=O)c1ccc(-n2ncc3c(=O)[nH]c(CN4CCN(c5cc6c(cc5F)c(=O)c(C(=O)O)cn6C5CC5)CC4)nc32)cc1 | 95.4% |
| O=C(Cc1nc2ccc([N+](=O)[O-])cc2nc1CC(=O)c1ccccc1)c1ccccc1 | 68.9% |
| O=C(Oc1ccc[nH]c1=O)c1cccc(Cl)c1 | 89.8% |
| CCOC(=O)c1nn(-c2ccc(C)cc2)c(=O)c2c(N)c(C#N)c(-c3ccc(OC)cc3)cc12 | 102% |
| O=C(Nc1cnc(Nc2ccc(N3CCOCC3)nc2)nc1Oc1ccc(C(F)(F)F)cc1)c1ccncc1 | 103% |
| CN(C)c1cccc2[nH]c(-c3[nH]ncc3Nc3ccnc(N)n3)nc12 | -67.5% (active) |
| CC1(C)C(N)=Nc2cc(OCCCN3Cc4ccccc4C3)c(OCC3CC3)cc21 | 47.3% |
| O=S(=O)(NCCCNc1nccc(-n2ccc3cccnc32)n1)c1ccc(Br)cc1 | 90.3% |
| O=C(O)C1CSCN1 (stereo not given) | 114% and 95.5% |
| CCOC(=O)N1CCc2c(sc3nc4nc[nH]n4c(=O)c23)C1 | 112% |
| Cc1n(Cc2ccc3ccccc3n2)cc[n+]1Cc1ccc2ccccc2c1 | -23.5% (active) |
| COc1cc(/C(=C2/O[C@@H]([C@H]3COC(C)(C)O3)[C@H]3OC(C)(C)O[C@@H]23)c2ccc3ccccc3c2)cc(OC)c1OC | 51.2% |
| Fc1ccc(-c2nc(C(Cl)Cl)nc3cc(-c4ccccc4)nn23)cc1 | -52.7% (active) |
| O=[N+]([O-])c1cccc(N=Cc2ccccc2)c1 | 106% |
| CC(=O)OC[C@]12CCC(C)(C)C=C1[C@H]1CC[C@@H]3[C@@]4(C)CCCNC(C)(C)[C@@H]4CC[C@@]3(C)[C@]1(C)CC2 | -6.16% (active) |
| O=C(/C=C1\C(=O)N(Cc2ccc([N+](=O)[O-])cc2)c2ccccc21)c1ccc(OCCN2CCCC2)cc1 | 59.4% |
| CCN(C(=O)Nc1ccccc1Cl)c1ccccc1 | 97.4% |
| CN1CCN(Cc2ccc(NC(=O)c3cncc(C#Cc4cnc5ccc(N6CCN(C)CC6)nn45)c3)cc2C(F)(F)F)CC1 | -75.2% (active) |
| COc1c(B(O)O)cccc1-c1nc2ccc3[nH]ncc3c2c2c1C1CCC2C1 (stereo not given) | 89.9% |
| C=C(C)[C@@H]1CC[C@]2(C)[C@H](CC=C3[C@@H]4CC(C)(C)CC[C@]4(C(=O)OC)CC[C@]32C)[C@@]1(C)CC/C(N)=N/O | -13% (active) |
